Screening results: PubChem, National Center for Advancing Translational Sciences (NCATS)
Rows were chosen to be rich in hits. Some 12% of all compounds tested hit in one or more screens of this group.
FMDV antiviral: blocks foot and mouth disease virus; 1.2% of 410,000 active; FMDV antiviral cell-based qHTS; Potency, µM (doses to about 57.9 µM), for the others: at the highest dose activity change, negative = inhibition, hits mostly inhibitors; AID 1159524; calls by dose curve; tested in HEK293T cells; further: read-out not given here; potency means the concentration at half of the fitted maximal effect; on the % scale 0 is the no-effect control and ±100 the full control effect; nearly all actives have a fitted effect of over 45% in size
Cycloheximide cs: counter-screen for Shiga toxin inhibitors: cycloheximide protein synthesis inhibition. cell reporter, cycloheximide protein synthesis inhibition counterscreen. max response, %. 12% of 300,000 active; in the data active means max response mostly above about 13%, no sharp cut-off; inactive means mostly below about 14%; further: read at 38.3 µM for the half of the compounds with a filed dose; 0% is about no effect
Sm TGR block: inhibitors of Schistosoma mansoni thioredoxin glutathione reductase; Q962Y6; purified TGR, DTNB reduction, TNB absorbance 405 nm; Potency, µM (doses to about 114 µM), inactives show top-dose activity change, negative = inhibition, most hits filed as inhibitors; 3% of 360,000 active; AID 485364; active means well fitted inhibition curve with a large enough effect; inconclusive means small, poorly fitted or top-dose-only effect; inactive means no such curve, though single readings can be large or run the other way; further: potency means the concentration at half of the fitted maximal effect; on the % scale 0 is the no-effect control and ±100 the full control effect; nearly all actives have a fitted effect of over 60% in size
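Kinetic colorimetric format: TGR-catalysed, NADPH-driven DTNB reduction monitored via TNB absorbance. Enzyme dispensed at 20 nM; compound exposure 15 min at room temperature before reaction start.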
Shiga toxin inh: inhibitors of Shiga toxin in Vero cells; Vero cells, Shiga toxin protein synthesis inhibition reporter; inhibition, % at 38.7 µM; 9.2% of 290,000 active; AID 2315; in the data active means inhibition mostly above about 28%, no sharp cut-off; inactive means mostly below about 43%; further: 0% is about no effect
Starred values were filed as active, the others as inactive; ? = inconclusive; . = no result given; ! = not active in a repeat.

SMILES	FMDV antiviral	Cycloheximide cs	Sm TGR block	Shiga toxin inh
COc1ccc(C(=O)Nc2ccc3c(c2)OCCO3)cc1Br	0%	19*	-1%	34*
CCN(C(=O)CCn1cnc2onc(-c3ccc(F)cc3)c2c1=O)c1ccc(OC)cc1	0%	.	4%	.
CN(Cc1cc(Br)cc(Br)c1N)C1CCCCC1	-11%	.	.	.
CCc1cc(-c2[nH]ncc2-c2ccc(OC)cc2)c(O)cc1O	11µM*	-5	0%	-19
Cc1ccc(C(=O)N2CCCCC2CCN2CCCCC2)cc1 (stereo not given)	-7%	.	-2%	.
COc1ccc(C(=O)c2ccc(OC)cc2OC)cc1	0%	7	3%	24
Cn1cccc1C(=O)NNC(=O)COc1ccccc1F	30%	33*	4%	86*
NC(=O)C1(N2CCCCC2)CCN(C(=S)NCCc2ccccc2)CC1	3%	-2	-2%	-12
CCc1nnc(NC(=O)CSc2ncc(-c3ccccc3)n2C)s1	3%	54*	6%	102*
Cc1ccccc1Cn1cnc2c(oc3ccccc32)c1=O	45%	14	1%	41
COCC1CCN(C(=O)c2ccc3oc(CCCc4ccccc4)nc3c2)C1 (stereo not given)	20%	29*	4%	39
COc1cccc2c1Oc1ncccc1N(c1ccc(C(=O)NCc3ccccc3Cl)s1)C2	-11%	.	-6%	.
Cc1c(C(=O)N2CCCCCC2)sc2ncnc(NCC3CCCO3)c12 (stereo not given)	6%	.	.	.
Cc1cc(C)n2c(Nc3ccc4c(c3)OCCO4)c(-c3ccc(Cl)cc3)nc2n1	0%	.	7%	.
O=C(Nc1cccc(C(=O)Nc2ccccc2F)c1)c1ccccc1	-5%	-4	3%	2
COc1ccccc1C(=O)n1nc(-c2ccco2)nc1SC	-11%	5	14µM*	-10
COc1ccc(CCNC(=O)CCCCn2c(=O)c3ccccc3n(Cc3cccc(C)c3)c2=O)cc1OC	0%	.	-3%	.
C[C@H](NC(=O)c1[nH]cnc1C(=O)Nc1ccc(CNC(=O)OC(C)(C)C)cc1)C(=O)OCc1ccccc1	18µM*	-3	9%	-8
CCOc1ccc(Nc2oc(-c3ccc(COc4ccc(C)cc4)o3)nc2C#N)cc1	20%	.	-2%	.
CN(C)/C=C/C(=O)c1cnc(-c2ccccc2Cl)s1	93%	45*	-23%	87*
CCOC(=O)C1CCN(C(=O)CSc2n[nH]c(-c3ccccc3)n2)CC1	-2%	.	3%	.
O=C(c1ccc2c(=O)n3c(nc2c1)CCCCC3)N1CCCCC1	6%	21*	1%	-1
CCNc1ncc2nc(C)c(=O)n(Cc3cccs3)c2n1	-18%	.	.	.
CC(C)Oc1ccc(CNC(=O)Cn2nc(N3CCN(c4ccccc4)CC3)ccc2=O)cc1	?	.	-8%	.
Cc1ccc(CNC(=O)CCc2c(C)nc3c(-c4ccc(F)cc4)c(C)nn3c2C)cc1	3%	.	2%	.
SMILES	FMDV antiviral	Cycloheximide cs	Sm TGR block	Shiga toxin inh
O=C(Nc1ccc(F)cc1F)c1csc(-c2ccccc2)n1	35%	24*	-7%	70*
Cc1ccc(-c2nc3ccc(NS(=O)(=O)c4ccccc4)cc3[nH]2)o1	.	66*	35µM*	130*
O=C(NCc1ccco1)c1c(F)c(F)c(F)c(C(=O)NCc2ccco2)c1F	-26%	-3	45µM*	3
O=C(NCc1ccccc1F)c1ccc(CN2CC(=O)N3CCCCC3C2=O)cc1 (stereo not given)	-14%	.	-2%	.
CCN1C(=O)c2ccccc2S(=O)(=O)c2ccc(C(=O)NCc3ccccc3)cc21	-6%	.	9%	.
O=C(NCCc1ccc(F)cc1)c1ccc([N+](=O)[O-])cc1	38%	34*	.	67*
Cc1nn(CC(=O)NCc2ccc(N(C)C)cc2)c(=O)c2c(C)n(-c3ccc(Cl)cc3)nc12	?	.	3%	.
CCOc1ccc2nc(Cl)c(C3CC(c4ccc(C)cc4)=NN3C(=O)CCCC(=O)O)cc2c1 (stereo not given)	0%	.	-4%	.
COc1ccc(NC(=O)c2ccco2)cc1NC(=O)COc1cc(C)ccc1C(C)C	?	.	-3%	.
CCOc1ccc(C(=O)Nc2ccc3nc(SCC(=O)N4CCOCC4)sc3c2)cc1	?	.	0%	.
c1ccc(-c2csc(-n3cnnn3)n2)cc1	0%	7	0%	55
Cc1cn([C@H]2C=C[C@@H](CO)O2)c(=O)[nH]c1=O	0%	52*!	4%	162*!
CC(=O)c1ccc(N2CCN(c3ccccc3O)CC2)c([N+](=O)[O-])c1	?	6.0*	-27%	2
CCCCSc1nnc2c(n1)OC(c1ccc(C)s1)Nc1ccccc1-2 (stereo not given)	0%	.	-4%	.
Fc1ccc2c(c1)C(c1ccncc1)=NNC(c1ccc(Br)cc1)=N2	-24%	14	-4%	-13
CCOC(=O)/C(C#N)=C\c1cn(C)c2ccccc12	9%	23	49%	37
Cn1nnnc1SCc1cccc2ccccc12	9%	7	-2%	25
